# Screens (PubChem)
# INS-1E GSIS act – GLuc luminescence reporter in INS-1E cells, primary screen for activators of glucose-dependent secretion of insulin; 0.61% of 370,000 active; INS-1E GLuc reporter insulin secretion, 2-3 h; activation, % at 16.6 µM;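 active = lowest replicate activation of at least 40%, so every replicate reaches that level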;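 also: 0% = median of neutral control wells and 100% = median of IBMX positive control wells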
# iPSC survival up – enhancers of single-cell hiPSC survival, primary screen, ATPlite luminescence; 100% = ROCK inhibitor wells, 0% = DMSO; survival enhancement, % at 20 µM; 0.044% of 360,000 active; in the data active = survival enhancement above about 18%;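 also: cells exposed to compounds for 16 hours before the ATP read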
# ABCB6 inh MLPCN – ABCB6 transporter inhibitors, primary screen, K562-ABCB6 cells, flow cytometry, MLPCN library | K562-ABCB6 porphyrin accumulation, 1 h; active compounds read low | fluorescence ratio to DMSO, % at 10 µM | 0.19% of 360,000 active;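 active = fluorescence ratio to DMSO below 75%, the collection mean minus 3 SD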;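 also: signal is porphyrin accumulated inside mitochondria; 100% equals median channel fluorescence of DMSO control wells; lower ratio means ABCB6 inhibition with less porphyrin fluorescence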
# ARNT-TACC3 inh – disruptors of ARNT/TACC3 protein interaction, primary screen, biochemical, AlphaScreen, single concentration | Transforming acidic coiled-coil-containing protein 3 (Homo sapiens), Q9Y6A5 | AlphaScreen His-ARNT PAS-B/GST-TACC3 binding, luminescence; TACC3 fragment carries E629A point mutation | inhibition, % at 9.99 µM | 0.66% of 390,000 active;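 active = mean inhibition of replicates at least 50% and at least half of replicates each reaching 50%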;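 also: 0% = complete ARNT plus TACC3 wells and 100% = ARNT alone without TACC3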
# NRP1-CendR mod – modulators of CendR peptide binding to NRP-1, primary screen, biochemical, fluorescence polarization, uHTS. inhibition, % at 25 µM. Neuropilin-1 (Homo sapiens), O14786. 0.85% of 360,000 active. FAM-RPARPAR peptide binding to NRP-1;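 active = inhibition or corrected inhibition above about 18%, plus a signal ratio from 0.5 to 1.5, limit read from the data, passing the limit was not always enough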
# * marks the source's active call; other numbers are inactive results; / = no result given. Rows were chosen to be rich in hits. Some 1.8% of all compounds tested hit in one or more screens of this group.
SMILES,INS-1E GSIS act,iPSC survival up,ABCB6 inh MLPCN,ARNT-TACC3 inh,NRP1-CendR mod
COc1ccc(S(=O)(=O)N(C)C[C@H]2Oc3ccc(NS(=O)(=O)c4ccccc4)cc3C(=O)N([C@@H](C)CO)C[C@H]2C)cc1,-3,/,/,18,/
COc1ccc(S(=O)(=O)Nc2cccc3c2O[C@H](CN(C)S(=O)(=O)c2cn(C)cn2)[C@@H](C)CN([C@H](C)CO)C3=O)cc1,4,2,100,-3,26*
C[C@H](CO)N1C[C@H](C)[C@@H](CN(C)C(=O)c2ccc3c(c2)OCO3)Oc2cc(-c3ccccc3)ccc2S1(=O)=O,-25,/,/,/,/
O=C(COc1ccccc1)Nc1nc(-c2ccncc2)cs1,9,34*,100,-1,-5
COc1ccc(CNC(=O)[C@@H]2CC=C[C@@H]3CCN(C4CCCCC4)C(=O)[C@@H]32)cc1,-14,-1,100,-6,15
N#C[C@H]1[C@H](c2ccccc2C2=CCCCC2)[C@@H](CO)N1C(=O)NC1CCCCC1,-21,/,/,/,/
O=C(C[C@H]1CC[C@H]2[C@@H](COC[C@@H](O)CN2S(=O)(=O)c2ccccc2F)O1)NCc1ccccc1Cl,9,/,/,-13,/
Nc1nc(CN2CCN(C(c3ccccc3)c3ccccc3)CC2)nc(Nc2ccccc2)n1,/,-1,100,6,20
Cc1ccc(Cn2ccsc2=NC(=O)CCl)cc1,63*,-1,98,-8,-10
CCOC(=O)C(NC(C)=O)C(=O)Nc1ccc(C(C)(C)C)cc1 (centres undefined),9,-3,100,-14,2
O=C(Nc1cccc(Cl)c1)Nc1nnc(CSCCOc2ccc(Cl)cc2)s1,54*,1,94,-8,-3
O=C(C[C@H]1C[C@H]2c3cc(NC(=O)C4CCOCC4)ccc3O[C@H]2[C@@H](CO)O1)NCc1cccnc1,-5,/,/,-1,/
CC(C)N(CCCNC(=O)Cn1ncc2c([nH]c3ccccc32)c1=O)Cc1ccccc1,11,0,99,1,26*
Cc1ccc(S(=O)(=O)c2ncccc2N)cc1,4,2,105,-3,56*
O=C(Nc1ccc2c(c1)CCC2)c1ccc(F)c(S(=O)(=O)N2CCOCC2)c1,-3,-1,90,24,25*
O=C(CC1C(=O)NCCN1C(=O)Nc1ccccc1)Nc1cccc(C(F)(F)F)c1 (centres undefined),/,0,89,21,44*
NC(=S)N/N=C/c1ccccc1O,3,1,99,73*,-6
C[C@H]1CN([C@@H](C)CO)C(=O)c2cc(NC(=O)CCCN(C)C)ccc2O[C@@H]1CN(C)Cc1ccc(-c2ccccc2)cc1,22,/,/,9,/
COc1ccc(OCCNC(=O)Nc2cc(F)c(F)cc2Cl)cc1,-4,0,104,-1,6
CCSc1nnc(-c2cnn(-c3ccccc3)c2-n2cccc2)n1C,0,-1,97,-3,44*
O=C(Nc1nc(-c2ccccc2)cs1)C1COc2ccccc2O1 (centres undefined),/,-1,101,/,18
Nc1ncnc2c1nc(Sc1ccc(Cl)cc1)n2[C@@H]1O[C@@H]2COP(=O)(O)O[C@H]2[C@H]1O,64*,0,92,-5,-9
CC(C)C[C@H](NC(=O)c1nc[nH]c1C(=O)NC1CCN(C(=O)OC(C)(C)C)CC1)C(=O)OC(C)(C)C,346*,-3,94,10,8
O=C(CCC(=O)Nc1ccccc1Cl)NN=C1CCCC1,-2,0,96,-3,22*
Cc1ccc(NC(=O)CN(C(=O)N2CCN(C)CC2)S(=O)(=O)c2ccc(C)cc2)cc1,45*,0,97,0,6
SMILES,INS-1E GSIS act,iPSC survival up,ABCB6 inh MLPCN,ARNT-TACC3 inh,NRP1-CendR mod
CO[C@H](CN(C)C(=O)c1ccccc1F)[C@H](C)CN([C@@H](C)CO)S(=O)(=O)c1ccc(Cl)cc1,-7,/,/,-1,/
O=C(C[C@H]1C[C@H]2c3cc(NC(=O)C4CCOCC4)ccc3O[C@H]2[C@@H](CO)O1)NCc1ccccn1,19,/,/,-3,/
C[C@@H]1CN([C@H](C)CO)C(=O)c2cc(-c3ccc(C#N)cc3)cnc2O[C@@H]1CN(C)Cc1ccccn1,16,/,/,-2,/
COc1ccc(-n2c(=S)[nH]c3cc(C(=O)NCCCN4CCOCC4)ccc3c2=O)cc1,2,0,94,/,5
COc1ccc(N2CCN(Cc3nnnn3C3CCCCC3)CC2)cc1,5,0,94,/,23*
C/C=C/c1ccc(C2[C@H]3CNC[C@@H]2N3C(=O)Nc2ccc(C(F)(F)F)cc2)cc1 (some centres undefined),-13,/,/,/,/
CC1(C)OC2OC(C(=O)N/N=C/c3cc(Br)ccc3O)C3OC(C)(C)OC3C2O1 (centres undefined),-21,0,93,60*,7
CCCNc1c(NS(=O)(=O)c2cccc(C#N)c2)c(=O)oc2ccccc12,56*,0,92,-2,9
CS(=O)(=O)N(Cc1cc2ccccc2[nH]c1=O)C1CCCCC1,/,27*,92,0,-2
C[C@H]1ON(c2ccccc2)[C@@H](c2ccccc2)[C@@H]1C(=O)N1C(=O)OC[C@@H]1c1ccccc1,/,/,/,-7,/
CN(C)c1ccc(/C=N/NC(=O)c2nonc2N)cc1[N+](=O)[O-],-8,0,102,2,25*
COC(C[C@H](O)C[C@@H](O)[C@H](C)OCc1ccccc1)OC,17,-1,94,-7,6
Cc1ccc(NC(=O)c2cc(N3C(=O)C=CC3=O)ccc2Cl)cc1C,50*,0,103,4,-6
O=C1CC[C@@H](OCc2ccccc2)CCN1CC[C@H](Sc1ccccc1)c1ccccc1,-24,-2,97,/,29*
COc1cccc(-c2ncc3ccccc3c2COC(=O)c2ccc(Br)cc2)c1,8,2,100,1,-4
Cc1cc(/C=N/NC(N)=S)c(O)c(/C=N/NC(N)=S)c1,15,1,105,66*,-15
CCNC1=C(Cl)C(=O)c2ccccc2C1=O,/,3,105,15,4
C[C@H](CO)N1C[C@H](C)[C@@H](CN(C)S(=O)(=O)c2ccc(F)cc2)Oc2ccc(NC(=O)CCCCCC(=O)Nc3ccccc3N)cc2C1=O,11,/,/,/,/
C=CCN1c2ccccc2[C@]23C[C@@H](C(=O)OC)N(C(C)=O)C2=NC(C(=O)OC)=C(C(=O)OC)[C@H]13,10,3,97,9,-4
